From PubChem BioAssay come the findings set out here.

SMILES strings stand for the structures. Calls of active or inactive are those of the source.

For one test, the target named is Albumin (Bos taurus) (UniProt P02769). The experiment in a line: compounds binding labelled BSA control protein – biochemical, small-molecule microarray, Alexa647 label, 635/667 nm fluorescence, artefact control for SMM control protein annotation, profiling panel (AID 1118).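 Further: score merges 667 nm emission intensity and signal-to-noise per printed compound spot.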 The note with it: BSA-A647 binding, fluorescence 635 nm, higher = more signal.
Albumin (Bos taurus), sequence (P02769 whole entry, looked up): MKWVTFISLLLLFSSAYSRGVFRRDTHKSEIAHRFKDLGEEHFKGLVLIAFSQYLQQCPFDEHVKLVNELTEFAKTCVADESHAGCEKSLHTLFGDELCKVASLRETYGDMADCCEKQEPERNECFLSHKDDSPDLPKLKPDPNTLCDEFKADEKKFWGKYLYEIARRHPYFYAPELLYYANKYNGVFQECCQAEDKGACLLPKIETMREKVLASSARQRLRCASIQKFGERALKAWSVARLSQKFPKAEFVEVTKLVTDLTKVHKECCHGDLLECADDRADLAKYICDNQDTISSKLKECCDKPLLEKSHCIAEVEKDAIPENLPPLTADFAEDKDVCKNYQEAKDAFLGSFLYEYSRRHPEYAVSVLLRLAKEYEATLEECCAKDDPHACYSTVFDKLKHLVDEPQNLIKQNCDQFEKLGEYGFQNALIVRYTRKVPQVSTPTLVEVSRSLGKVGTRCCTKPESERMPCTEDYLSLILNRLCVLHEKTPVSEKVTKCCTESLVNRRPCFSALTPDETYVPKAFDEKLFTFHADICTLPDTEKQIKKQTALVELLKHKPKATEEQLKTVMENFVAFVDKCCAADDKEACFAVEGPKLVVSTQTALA
The nature of test [1]: probe aXIP binding to arrayed compounds – biochemical, NeuroSMM set, 635/667 nm fluorescence, primary screen (AID 1119).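 Further: probe is the protein aXip251-270 applied at 1 µg/mL to compound-printed slides; binding of probe to printed compounds measured as 667 nm fluorescence plus signal to noise.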 The settings on record: small-molecule microarray, higher = more signal, called active from +8 up or from −8 down.
Test [2] in a line: probe aNOTCH3 binding on compound microarray – biochemical, small-molecule microarray, 635/667 nm fluorescence, primary screen (AID 1120).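 Further: probe is a biotin-tagged antibody raised against NOTCH3 rather than NOTCH3 protein; score merges spot fluorescence near 667 nm with spot signal to noise.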 The note with it: higher = more signal.
A short description of test [3]: probe aNOTCH2 binding on compound microarray – biochemical, small-molecule microarray, 635/667 nm fluorescence, primary screen (AID 1121).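 Further: score merges feature fluorescence read at 667 nm with its signal to noise.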 The settings on record: higher = more signal.
The target of test [4] is Carbonic anhydrase 2 (Homo sapiens) (UniProt P00918). The experiment in a line: compounds binding carbonic anhydrase 2 – biochemical, small-molecule microarray, Alexa647-labelled CAII, profiling panel (AID 1122). The settings on record: CAII-A647 binding fluorescence, higher = more signal.
Test [5] in a line: COS7 lysate on small-molecule microarray, probe aHis, 635 nm (AID 1123).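 Further: z-score combines 667nm fluorescence intensity with signal-to-noise per printed compound spot.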 The note with it: COS7 cell lysate, fluorescence, higher = more signal.
Test [6] in a line: probe aLAP1 signal on lysate-treated microarray – cell lysate, small-molecule microarray, COS7 lysate, primary screen (AID 1124).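 Further: lysate comes from COS7 cells expressing LAP1 and is applied at 0.3 µg/mL; score merges spot fluorescence near 667 nm with signal-to-noise over triplicate slides.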 The note with it: probe aLAP1, fluorescence, higher = more signal.
A further test has as its system Sam68 (KHDRBS1). The experiment in a line: compounds binding KHDRBS1 protein – biochemical, small-molecule microarray, 635 nm fluorescence, primary screen (AID 1125).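 Further: score merges 667 nm channel intensity with signal to noise over triplicate slides.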 The note with it: higher = more signal.
The test system of test [7] is Chordin-like protein 2 (CHRDL2). The experiment in a line: compounds binding chordin-like 2 – biochemical, small-molecule microarray, 635 nm fluorescence, primary screen (AID 1126).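 Further: printed compound slides probed with Chrdl2 protein at 4 µg/mL for 1 h at 4 C; score merges 667 nm emission intensity with signal to noise over three replicate slides.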 The note with it: fluorescence 635 nm, higher = more signal.
Test [8] deals with Concanavalin-A (Canavalia ensiformis) (UniProt P02866). The experiment in a line: compounds binding concanavalin A lectin – biochemical, small-molecule microarray, Alexa647 label, 635 nm, artefact control for SMM control protein annotation, primary screen (AID 1127).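 Further: z combines 667 nm emission intensity with signal-to-noise across three replicate slides.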 The note with it: ConA-A647 binding fluorescence, higher = more signal.
Concanavalin-A (Canavalia ensiformis), sequence (P02866 whole entry, looked up): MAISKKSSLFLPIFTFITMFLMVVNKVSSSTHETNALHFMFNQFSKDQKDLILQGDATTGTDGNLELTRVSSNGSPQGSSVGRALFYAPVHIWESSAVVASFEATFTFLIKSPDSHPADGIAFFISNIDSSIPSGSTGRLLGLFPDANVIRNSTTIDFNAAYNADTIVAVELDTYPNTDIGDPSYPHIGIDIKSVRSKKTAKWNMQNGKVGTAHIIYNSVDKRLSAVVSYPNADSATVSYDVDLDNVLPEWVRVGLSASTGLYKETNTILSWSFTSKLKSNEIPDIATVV

As for `O=C1[C@H]2[C@H]3[C@H](O)[C@H](O)CC(=NO[C@@H]4O[C@H](CO)[C@@H](O)[C@H](O)[C@H]4O)[C@H]3CC[C@H]2C(=O)N1c1cccc(Oc2ccccc2)c1`, the composite z-score in the test with Albumin (Bos taurus) is -0.0534; in test [2] it was -0.118; in test [3], -0.133; in test [4], -0.0707; in test [5] it was 0.305; in [6] it was 0.105. The composite z-score in the test with Sam68 (KHDRBS1) came to 0.88; in [7], 0.48; in test [8], 0.264. Further, the composite Z-score in [1] is 0.189 (inactive).

As for `COc1ccc(O[C@H]2C=C[C@@H](c3ccccc3)O[C@@H]2CON=C(C)C)cc1`, the composite z-score in the test with Albumin (Bos taurus) was 0.0254; in [2], 0.201; in test [3] it was -0.0548; in [4], 0.153; in [5], 0.136; in test [6] it was -0.0187. The composite z-score in the test with Sam68 (KHDRBS1) was -1.05; in test [7], 0.0435; in test [8], 0.0731. Also, in [1], the composite Z-score was 0.537 (inactive).

Consider `CC(C)=CCCC(C)=CCON=C1C[C@@H](O)[C@@H](O)[C@@H]2[C@@H]3C(=O)N(C(C)(C)C)C(=O)[C@@H]3CC[C@H]12`, for which the composite z-score with Albumin (Bos taurus) was 0.161; in [2], 0.149; in [3] it was -0.0846; in [4] it was 0.0334; in test [5] it was 0.043; in test [6], 0.373. In addition, the results for the composite z-score (in the test on Sam68 (KHDRBS1); in [7]; in [8]) were 0.293, 0.346 and 0.198, respectively. In addition, the composite Z-score in test [1] was 1.26 (inactive).

With `O=C1CCCC=C1C(CCc1ccccc1)OC(=O)c1ccc(Br)cc1` (stereo not given), the composite z-score with Albumin (Bos taurus) is -0.457; in test [2], -0.104; in test [3], -0.146; in [4], -0.475; in test [5] it was 0.214; in test [6] it was -0.815. Besides, the composite z-score was -1.4 in the test on Sam68 (KHDRBS1), 0.388 in [7] and -0.612 in test [8]. For the same compound, in [1], the composite Z-score is -0.727 (inactive).

Turning to `COc1cccc([C@H]2Oc3ccc(OC)cc3C(=NOC[C@@H](O)[C@H]3O[C@@H]4OC(C)(C)O[C@@H]4[C@H]3O)[C@@H]2O)c1`, the composite z-score in the test with Albumin (Bos taurus) was 0.891; in test [2] it was 0.0831; in [3], -0.139; in test [4], -0.149; in [5], 0.48; in [6], 0.248. Further, the figures for the composite z-score (with Sam68 (KHDRBS1); in [7]; in [8]) were 0.706, 0.461 and 0.532, respectively. Moreover, the composite Z-score in test [1] is -0.563 (inactive).

Consider `COC(=O)CC=C[C@@H](C)[C@@H](C=NO[C@@H]1O[C@H](COC(C)=O)[C@@H](OC(C)=O)[C@H](OC(C)=O)[C@H]1OC(C)=O)OC`, for which the composite z-score with Albumin (Bos taurus) was 0.216; in [2] it was 0.0303; in test [3], -0.0294; in [4], -0.605; in [5], -0.152; in test [6], 0.124. Further, the composite z-score in the test on Sam68 (KHDRBS1) is 0.702; in test [7], -0.0703; in [8], -1.33. The composite Z-score in test [1] is -0.421 (inactive).

For the compound `CCN1C(=O)[C@@H]2[C@H]3C(=CC[C@@H]2C1=O)C1(OCCCO1)[C@H]1O[C@H]1[C@H]3O`, the composite z-score with Albumin (Bos taurus) was 0.488; in test [2] it was 0.162; in test [3] it was -0.0948; in [4] it was 0.429; in test [5], 2.12; in test [6], 0.251. Moreover, the composite z-score in the test with Sam68 (KHDRBS1) stood at 1.29; in test [7], 0.333; in test [8], 1. In test [1], the composite Z-score is 0.369 (inactive).

Regarding `Cc1cc2c(nc1C)CCCCN2CC(C)ON=C1[C@H]2CCn3c(=O)n(-c4ccccc4)c(=O)n3[C@H]2[C@H](O)[C@@H]2O[C@H]12` (stereo not given in full), the composite z-score with Albumin (Bos taurus) was 0.762; in test [2], 0.0562; in test [3] it was -0.117; in test [4], 0.435; in test [5], 0.812; in [6] it was 0.0072. For the same compound, the composite z-score in the test with Sam68 (KHDRBS1) was 0.573; in [7] it was 0.373; in test [8] it was -0.765. Besides, the composite Z-score in test [1] is -0.343 (inactive).

In the case of `CSCC[C@@H]1NC(=O)CC=C[C@@H](C)COC(=O)[C@@H](C)COC1=O`, the composite z-score with Albumin (Bos taurus) is -1.1; in [2], -0.155; in test [3], -0.175; in test [4], -0.762; in test [5], -1.1; in [6], 0.145. Further, the composite z-score in the test with Sam68 (KHDRBS1) was -0.399; in [7], 0.683; in test [8], -2.02. Besides, the composite Z-score in test [1] was 0.517 (inactive).

`CCOC(=O)[C@H](CC(C)C)NC(=O)CCC1CC(OC(=O)NCc2ccc3c(c2)OCO3)CC2(CCCC(COC(=O)NCc3cccc(C(F)(F)F)c3)O2)O1` (stereo not given in full): the composite z-score was -0.232 with Albumin (Bos taurus); -0.136 in test [2]; -0.169 in test [3]; 0.284 in [4]; 0.292 in test [5]; -0.37 in test [6]. Besides, the composite z-score in the test on Sam68 (KHDRBS1) is 0.119; in test [7] it was 0.192; in test [8], 0.0441. In addition, the composite Z-score in test [1] was -0.104 (inactive).

As for `C[C@H]1COC(=O)[C@@H]2CCCN2C(=O)[C@@H](C)COC(=O)[C@H](Cc2ccccc2)NC1=O`, the composite z-score with Albumin (Bos taurus) is -0.0588; in test [2], -0.0647; in test [3], -0.126; in test [4], 0.294; in test [5], 0.403; in test [6] it was 0.137. Further, the composite z-score in the test with Sam68 (KHDRBS1) is 0.957; in test [7], 0.211; in test [8] it was 0.476. For the same compound, in test [1], the composite Z-score was -0.21 (inactive).

As for `COc1cccc([C@H]2Oc3ccc(OC)cc3C(=NO[C@@H](C)c3cn([C@H](CO)Cc4ccccc4)nn3)[C@@H]2O)c1`, the composite z-score in the test with Albumin (Bos taurus) is 0.874; in [2], -0.132; in [3], -0.207; in test [4], -0.0163; in test [5], 0.107; in test [6], 0.664. Moreover, the results for the composite z-score (in the test on Sam68 (KHDRBS1); in [7]; in test [8]) were -0.0592, -0.54 and 0.373, respectively. For the same compound, the composite Z-score in test [1] was 0.637 (inactive).

For the compound `CCOC(=O)NN=C1C[C@@H](O)[C@@H](O)[C@@H]2[C@@H]3C(=O)N(Cc4ccc5c(c4)OCO5)C(=O)[C@@H]3CC[C@H]12`, the composite z-score was 0.717 with Albumin (Bos taurus); -0.0629 in test [2]; -0.14 in test [3]; 0.347 in test [4]; 0.926 in test [5]; -0.387 in test [6]. The composite z-score in the test on Sam68 (KHDRBS1) was 0.364; in test [7], -0.121; in [8] it was -1.27. Also, the composite Z-score in test [1] was -0.0189 (inactive).

Consider `CCOC(=O)NN=C1C[C@@H](O)[C@@H](O)[C@@H]2[C@@H]3C(=O)N(c4ccc(F)cc4F)C(=O)[C@@H]3CC[C@@H]12`, for which the composite z-score with Albumin (Bos taurus) was 0.66; in test [2], -0.144; in test [3], -0.156; in test [4], -0.103; in test [5], 0.218; in test [6], 0.196. For the same compound, the composite z-score amounted to 0.591 with Sam68 (KHDRBS1), 0.312 in test [7] and 0.307 in test [8]. Besides, the composite Z-score in [1] was 0.16 (inactive).

Consider `COc1ccc(O[C@H]2C=C[C@@H](c3ccccc3)O[C@@H]2CON=C2[C@H]3CCn4c(=O)n(-c5ccccc5)c(=O)n4[C@H]3[C@H](O)[C@@H]3O[C@H]23)cc1`, for which the composite z-score in the test with Albumin (Bos taurus) is 0.67; in test [2] it was -0.0282; in [3] it was -0.132; in [4], 0.405; in test [5] it was 0.455; in [6], 0.244. In addition, the results for the composite z-score (in the test with Sam68 (KHDRBS1); in test [7]; in test [8]) were 1.18, 0.276 and 0.817, respectively. Moreover, in test [1], the composite Z-score was 0.125 (inactive).

`C[C@@H](c1ccccc1)N1C(=O)[C@H]2[C@H]3[C@H](O)[C@H](O)CC(=NO[C@@H]4O[C@H](CO)[C@@H](O)[C@H](O)[C@H]4O)[C@@H]3CC[C@H]2C1=O`: the composite z-score with Albumin (Bos taurus) was 0.423; in test [2] it was 0.0996; in test [3], -0.109; in [4], -0.157; in test [5] it was 0.335; in test [6], -0.0315. Besides, the composite z-score in the test with Sam68 (KHDRBS1) came out at 0.258; in [7], 0.25; in test [8] it was 0.411. The composite Z-score in [1] was -0.766 (inactive).

With `C#CCCCON=C1C[C@@H](O)[C@@H](O)[C@@H]2[C@@H]3C(=O)N(C(C)(C)C)C(=O)[C@@H]3CC[C@@H]12`, the composite z-score with Albumin (Bos taurus) is 0.0601; in test [2], 0.0137; in test [3], -0.123; in test [4], -0.219; in test [5], 0.496; in [6] it was 0.485. For the same compound, the composite z-score with Sam68 (KHDRBS1) is -0.161; in test [7], 0.888; in test [8], -0.616. Besides, the composite Z-score in test [1] is -0.0448 (inactive).
